# Test results reported in PubChem BioAssay (NCATS).
# Values without a mark were called inactive. How the calls were made is not given here.
# System: HIV-1 nucleocapsid protein NCp7 (binding to TG oligonucleotide)
# Experiment: HIV Nucleocapsid (AID 346);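 further: potency is for inhibitors that block NC binding and lower polarization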
# Conditions: HIV-1 NC / fluorescein-TGTGTGTG probe, fluorescence polarization
# Summary of the method: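 Fluorescence polarization readout: labelled TG4xF oligo (10 nM) with 100 nM nucleocapsid protein, high-salt (250mM NaCl) Hepes pH 7.5 buffer containing zinc and fresh reducing agents. Compounds added by pin tool; incubation 1 hr, room temperature.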
# Potency means the concentration at half of the fitted maximal effect.
row,Structure (SMILES),Potency
1,COCCn1c(=O)c(-c2cc(F)cc(F)c2)nc2cnc(N3CCOCC3)nc21,> 20 µM
2,O=C(Nc1ccccc1)N1CC[C@@]2(CCCN(C(=O)c3ccco3)C2)C1,> 20 µM
3,Cc1cnc(CNc2cc(-c3ccc(N(C)C)cc3)ncn2)cn1,> 20 µM
4,N#CCCn1c(=O)c(-c2cccs2)nc2cnc(Nc3ccccc3)nc21,> 20 µM
5,COC(=O)N1CCC2(CCCN(C(=O)Nc3ccc(OC)cc3)C2)CC1,> 20 µM
6,COc1ccc(Oc2ncc3nc(-c4ccc(F)cc4)c(=O)n(Cc4cccs4)c3n2)cc1,> 20 µM
7,CC(=O)N1CCC2(CC1)CN(c1ccccc1)C2,> 20 µM
8,CC(=O)N1CCC2(CC1)CCN(c1ccccn1)CC2,> 4 µM
9,O=C(c1ccco1)N1CCC2(CC1)CN(c1ccccc1)C2,> 20 µM
10,c1cn(-c2ccnc(-c3ccc4c(c3)OCO4)n2)cn1,> 20 µM
11,O=C(c1csnn1)N1CCC2(CCCN(c3ccc(-c4ccccc4)cc3)C2)CC1,> 20 µM
12,COc1ncc2nc(-c3cn(C)c4ccccc34)c(=O)n(CCc3ccccc3)c2n1,> 20 µM
13,FC(F)(F)c1ccccc1-c1ccc2ncnc(NC3CC3)c2c1,> 20 µM
14,O=c1c(-c2ccccc2)nc2cnc(N3CCOCC3)nc2n1CCc1ccccc1,> 20 µM
15,COc1ccc(C(=O)N2CCC3(CC2)CCN(c2cccc(-c4ccccc4)c2)CC3)cc1,> 20 µM
